Test [1] in a line: NCI Yeast Anticancer Drug Screen. Data for the rad50 strain (AID 155).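 Also: 0% = growth of vehicle-only cultures of the same strain.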 The settings on record: S. cerevisiae rad50 strain growth inhibition; at 50.0 µM; hits give high values. An outline of the steps:
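DNA repair mutant yeast, compound exposure, growth read-out; inhibition is taken relative to vehicle.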

A short description of test [2]: NCI Yeast Anticancer Drug Screen. Data for the mec2-1 strain (AID 157). The settings on record: S. cerevisiae mec2-1 strain, at 50.0 µM, hits give high values. Summed up: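 Using mec2-1 yeast: add compound, measure growth, express inhibition versus vehicle-treated cultures.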
Test [3] is described as follows: NCI Yeast Anticancer Drug Screen. Data for the sgs1 mgt1 strain (AID 161).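 Also: 0% = growth of cultures given vehicle only.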 The settings on record: S. cerevisiae sgs1 mgt1 strain, at 50.0 µM, hits give high values. Summed up:
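Growth of a repair-deficient yeast mutant was monitored after compound treatment and expressed as inhibition relative to vehicle-treated cultures.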

Test [4] in a line: NCI Yeast Anticancer Drug Screen. Data for the cln2 rad14 strain (AID 165).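 Also: 0% = growth equal to vehicle treated cultures.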 The settings on record: S. cerevisiae cln2 rad14 strain, at 50.0 µM, hits give high values. An outline of the steps:
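Yeast strain cln2 rad14, bearing defects in cell cycle control and DNA repair, serves as the test system; values reflect growth inhibition compared with vehicle.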

Test [5] is described as follows: NCI Yeast Anticancer Drug Screen. Data for the bub3 strain (AID 167). The settings on record: S. cerevisiae bub3 mutant strain, at 50.0 µM, hits give high values. An outline of the steps:
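In this screen, a yeast mutant lacking normal mitotic checkpoint function is challenged with compound. Relative growth versus vehicle gives the inhibition value.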

A short description of test [6]: NCI Yeast Anticancer Drug Screen. Data for the mlh1 rad18 strain (AID 175). The settings on record: S. cerevisiae mlh1 rad18 strain growth inhibition; at 50.0 µM; hits give high values. Summed up: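 Steps: expose repair-defective yeast to compound; measure growth; express inhibition against vehicle-treated controls.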

About 79,000 compounds went through this panel and 15% of them were active in at least one assay; those are over-represented in the sample as a whole. Unmarked numbers belong to inactive results. Activity calls are given as the source filed them. Rule as the data show it: active = growth inhibition above about 70%; inactive = the rest.

Consider `C=C(CBr)CCCCC`, for which the growth inhibition in test [1] is 65.1%; in test [2], 23.3%; in test [3] it was 62.6%; in test [4], 14.1%; in test [5] it was 29.8%; in test [6], 0.55%.

For the compound `O=C(O)c1cccc(C(=O)O)[n+]1[O-]`, the growth inhibition in test [1] was 6.05%; in test [2], -22.6%; in test [3] it was -17.8%; in test [4], 2.4%; in test [5], -11.8%; in test [6] it was -10%.

`C/C(C/C(C)=N/O)=N/O`: the growth inhibition is -8.6% in test [1]; -5.85% in test [2]; 2.8% in test [3]; 0.45% in test [4]; -2.55% in test [5]; 17.7% in test [6].

Regarding `CC(=O)Nc1c(C)ccc([N+](=O)[O-])c1C`, the growth inhibition in test [1] was -3.2%; in test [2], -2.2%; in test [3] it was -9.7%; in test [4] it was 5.95%; in test [5], 2.7%; in test [6], 13.5%.

With `CCCCCCCCCCC(CO)CCCCCCCC` (stereo not given), the growth inhibition is -14.8% in test [1]; 8.85% in test [2]; 5.85% in test [3]; -1.55% in test [4]; -9.45% in test [5]; 4% in test [6].

Turning to `C=C1C2CC3CCC2C(OC(=O)c2ccccc2C(=O)O)C13` (stereo not given), the growth inhibition was -0.45% in test [1]; -11.2% in test [2]; 1.4% in test [3]; 14.8% in test [4]; -2.2% in test [5]; -19.3% in test [6].

Regarding `CCOC(=O)c1cc(C)[nH]n1`, the growth inhibition in test [1] is -37.9%; in test [2], -26.1%; in test [3] it was -6.75%; in test [4], -11.7%; in test [5], -26.9%; in test [6] it was 2.15%.

In the case of `CCN=C(C#N)NCC`, the growth inhibition in test [1] is 19.2%; in test [2], -3.75%; in test [3] it was 20.9%; in test [4] it was 16.6%; in test [5] it was 25.2%; in test [6] it was 29.8%.

Consider `CC[O-].CC[O-].O=Nc1ccc2cc([O-])ccc2c1.O=Nc1ccc2cc([O-])ccc2c1.[Ti+4]`, for which the growth inhibition in test [1] was 34.9%; in test [2], 44.9%; in test [3], 59.5%; in test [4], 45%; in test [5], 52.6%; in test [6], 15.9%.

As for `CC(=O)Nc1ccc(Cc2ccc(Cl)cc2)cc1`, the growth inhibition in test [1] is 5.6%; in test [2], 0.7%; in test [3], 5.7%; in test [4], 10.8%; in test [5], -9.8%; in test [6] it was -2.6%.

In the case of `CCCCCC(=O)NC(=S)Nc1nn[nH]n1`, the growth inhibition is -38.8% in test [1]; -50.7% in test [2]; -39.1% in test [3]; -8.4% in test [4]; -25.3% in test [5]; -47.1% in test [6].

`Cc1cc(OC(N)=S)cc(C)c1Cl`: the growth inhibition in test [1] was 20.6%; in test [2], 4.2%; in test [3], 7.6%; in test [4] it was -6.25%; in test [5], 3.4%; in test [6] it was -2.1%.

Turning to `C=C(c1ccccc1)c1cccc2ccccc12`, the growth inhibition in test [1] was -2.45%; in test [2], 3.45%; in test [3], -4.9%; in test [4], 19.9%; in test [5], -11.7%; in test [6], 6.55%.

In the case of `CC(=O)NC(N)=O`, the growth inhibition in test [1] is 3.9%; in test [2], 2.2%; in test [3], 28.4%; in test [4], -30.9%; in test [5] it was -1.9%; in test [6] it was 1.6%.

Take `Nc1c(S(=O)(=O)O)cc2cc(S(=O)(=O)O)ccc2c1N`: the growth inhibition in test [1] was 9.9%; in test [2] it was -12.6%; in test [3] it was 6%; in test [4], -15.7%; in test [5], 17.8%; in test [6], 24.9%.

For `CCCCCCCCC(O)C(O)CCCCCCCCOC(=O)CCCCCCCCCCC(O)CCCCCC` (stereo not given), the growth inhibition in test [1] was 13.1%; in test [2], -8.65%; in test [3] it was -1.55%; in test [4], -9.7%; in test [5], -2.1%; in test [6] it was 18.4%.

Regarding `Cn1c2ccccc2c(=O)c2c(O)cc3c(c21)CC(C1(C)CO1)O3` (stereo not given), the growth inhibition in test [1] is 86.2% (active); in test [2] it was 79.6% (active); in test [3], 72% (active); in test [4], 80.7% (active); in test [5], 42.5%; in test [6], 83.1% (active).

`C=COC(=O)C(Cc1ccccc1)NC(=O)OCc1ccccc1` (stereo not given): the growth inhibition was -5.2% in test [1]; 10.8% in test [2]; -23.2% in test [3]; 10.6% in test [4]; -7.65% in test [5]; 6.9% in test [6].

For the compound `CC(=O)C1CC[C@@]2(C)C(CC[C@H]3[C@@H]4CCC[C@H]([C@H](C)O)[C@@]4(C)CC[C@@H]32)C1` (stereo not given in full), the growth inhibition in test [1] was -16.9%; in test [2] it was 0.3%; in test [3], 2.9%; in test [4], 0.4%; in test [5] it was -5.5%; in test [6], -7.5%.

As for `CCCCN=C(C)CC(=O)CC(=O)c1ccccc1`, the growth inhibition is 30.3% in test [1]; 23.1% in test [2]; 44.4% in test [3]; -53.6% in test [4]; 22.4% in test [5]; 33.9% in test [6].

These data come from PubChem BioAssay (NCI).
